# Assay results taken from the supplement of paper PMC6555819.
# Legend:
# Assay in all cases: PBM binding z-score (relative to random genomic background probes); higher = stronger binding; sequences stand for … in GC…GCGATTGACAGCGTAGAATGAAGG
# [1] = test system: FXR:RXRa (NR concentration 270 nM, RXRa partner concentration 90 nM)
# How it was run: (§1)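 Probes were double-stranded and carried 34-nt variable regions with direct-repeat seeds, single-nucleotide variants, half-site ablations and random human genomic background sequences, printed on custom Agilent 4×180K protein-binding microarrays. Arrays were incubated 1 h with ligand-free nuclear receptor dimers in PBS pH 7.4, 2% milk, 0.02% Triton X-100, 1 mM DTT, 0.2 mg/mL BSA and 0.4 mg/ml salmon testes DNA. Antibodies against each partner (one per run) detected binding, and scanned fluorescence was regression-normalized. Binding z-scores use the random background probes as reference.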
# [2] = test system: LXRa:RXRa (NR concentration 270 nM, RXRa partner concentration 90 nM)
# How it was run: as §1
# [3] = test system: LXRa homodimer (NR concentration 270 nM)
# How it was run: as §1
# [4] = test system: LXRb:RXRa (NR concentration 270 nM, RXRa partner concentration 90 nM)
# How it was run: as §1
# [5] = test system: LXRb homodimer (NR concentration 270 nM)
# How it was run: as §1
# [6] = test system: PPARa:RXRa (NR concentration 270 nM, RXRa partner concentration 90 nM)
# How it was run: as §1
# [7] = test system: PPARg:RXRa (NR concentration 180 nM, RXRa partner concentration 90 nM)
# How it was run: as §1
# [8] = test system: PPARg:RXRa 270nM:90nM, anti-RXR (NR concentration 270 nM, RXRa partner concentration 90 nM)
# How it was run: as §1
# [9] = test system: PPARg:RXRa 30nM:10nM, anti-RXR (NR concentration 30 nM, RXRa partner concentration 10 nM)
# How it was run: as §1
# [10] = test system: PPARg:RXRa 90nM:30nM, anti-RXR (NR concentration 90 nM, RXRa partner concentration 30 nM)
# How it was run: as §1
# [11] = test system: PPARg:RXRa DBDmut IVT, anti-RXR (DBD mutation: RXRa K156A/R161A, NR concentration 270 nM, RXRa partner concentration 90 nM)
# How it was run: as §1
# [12] = test system: PPARg:RXRa IVT, anti-PPARg (NR concentration 270 nM, RXRa partner concentration 90 nM)
# How it was run: as §1
# [13] = test system: PPARg DBDmut:RXRa IVT, anti-PPARg (DBD mutation: PPARg1 K132A/R137A, NR concentration 270 nM, RXRa partner concentration 90 nM)
# How it was run: as §1
# [14] = test system: PPARg DBDmut IVT, anti-PPARg (DBD mutation: PPARg1 K132A/R137A, NR concentration 270 nM)
# How it was run: as §1
# [15] = test system: PPARg homodimer (NR concentration 180 nM)
# How it was run: as §1
# [16] = test system: PXR:RXRa (NR concentration 270 nM, RXRa partner concentration 90 nM)
# How it was run: as §1
# [17] = test system: PXR homodimer (NR concentration 270 nM)
# How it was run: as §1
# [18] = test system: RARa:RXR (NR concentration 270 nM, RXRa partner concentration 90 nM)
# How it was run: as §1
# [19] = test system: RARa homodimer (NR concentration 270 nM)
# How it was run: as §1
# [20] = test system: RARb:RXRa (NR concentration 270 nM, RXRa partner concentration 90 nM)
# How it was run: as §1
Sequence,PBM binding z-score [1],PBM binding z-score [2],PBM binding z-score [3],PBM binding z-score [4],PBM binding z-score [5],PBM binding z-score [6],PBM binding z-score [7],PBM binding z-score [8],PBM binding z-score [9],PBM binding z-score [10],PBM binding z-score [11],PBM binding z-score [12],PBM binding z-score [13],PBM binding z-score [14],PBM binding z-score [15],PBM binding z-score [16],PBM binding z-score [17],PBM binding z-score [18],PBM binding z-score [19],PBM binding z-score [20]
ACTTACGGGTCAACGAGGATATAGCACGCGTATA,6.53,4.05,0.457,3.61,0.828,5.43,5,5.19,2.12,3.85,3.44,3.76,1.49,1.58,2.26,3.34,0.678,4.19,1.35,3.88
AGAACGAGGGCAATGAGTTGCTAGCACGGGTGGC,0.0307,-0.027,-0.614,-0.476,-0.767,1.23,1.05,0.875,-0.288,0.214,3.04,2.38,0.736,-0.0393,-0.0603,0.451,0.523,0.256,-0.567,1.98
ACTATTAGTTGATTTAGGGCAACCGATACGACGC,0.352,0.0302,0.44,0.0865,1.19,0.816,0.99,0.588,0.446,0.717,1.57,2.39,2.12,1.32,1.41,0.00966,0.993,0.345,1.47,0.582
CGTCAAACTTCAAGGTAACGTAACAGAAAGCAGC,0.471,0.1,0.0122,0.289,0.209,0.32,0.645,0.119,0.337,0.21,0.101,0.749,0.373,0.926,0.291,0.178,0.193,0.544,-0.134,0.507
TCTGGTAGATCAATAGAGGTTAAGAAAGTGCGCT,0.764,3.4,0.62,1.81,-0.161,1.62,-0.137,1.4,2.44,1.78,1.4,0.577,0.241,0.106,0.418,3,0.367,1.75,0.0136,0.93
CGACCAAGGTCAAGGTCAGTGAAAGAGACTCGAA,7.76,5.28,0.72,4.53,0.222,6.07,6.71,6.54,2.6,5.32,3.29,4.75,0.143,-0.162,3.87,4.59,0.777,4.89,1.42,5.78
